{
  "source": "PubChem BioAssay AID602393",
  "about": "(Broad Institute, 2012)",
  "note": "Hit rate of the full screen: of about 350,000 compounds, about 7,000 (2%) were called active. The sample as a whole holds a higher share of actives than the screen did. A number with no mark means an inactive call. Rule as the data show it: active = activation above about 40%; inconclusive = no clear call, values can overlap the other calls; inactive = below that.",
  "data": [
    {"assay": "raisers of Bmi1 knock-in reporter signal – mouse ES cells, Bmi1 luciferase knock-in, single point, esBAF inhibitor project, primary screen (AID 602393);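 also: 0% = median of the plate's neutral control wells and 100% = double that signal; a rise in the Bmi1 reporter signal indicates esBAF inhibition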", "settings": "24 h, at 12.5 µM, hits give high values, 100% = twice the neutral-well signal", "values": [
      {"smiles": "O=C(c1c(Cl)nc2sccn12)N1CCCc2ccccc21", "reporter increase": "-5.89%"},
      {"smiles": "CCC(=O)N1CCCCN2[C@H](C1)[C@@H](c1ccc(C#CCOC)cc1)[C@@H]2CO", "reporter increase": "3.27%"},
      {"smiles": "O=C(c1nnc(-c2ccc(Cl)cc2)o1)C1CCCC1", "reporter increase": "19.6%"},
      {"smiles": "C[C@@H]1CN([C@H](C)CO)C(=O)Cc2cc(NS(=O)(=O)c3ccc(Cl)cc3)ccc2O[C@@H]1CN(C)C", "reporter increase": "-0.489%"},
      {"smiles": "O=C(c1cccc(N2CCCC2=O)c1)N1CCOCC1", "reporter increase": "-0.631%"},
      {"smiles": "C[C@@H]1CCCCO[C@@H](CN(C)S(=O)(=O)c2ccc(F)cc2)[C@@H](C)CN([C@@H](C)CO)C(=O)c2cc(NC(=O)Nc3ccc(F)cc3)ccc2O1", "reporter increase": "3.89%"},
      {"smiles": "Cc1ccc(C(=O)COC(=O)CCN2C(=O)C3C4CCC(C4)C3C2=O)cc1C", "note": "(stereo not given)", "reporter increase": "0.309%"},
      {"smiles": "FC(F)(F)c1ccccc1Cc1c(-c2ccccc2)nc2c3ccccc3ccn12", "reporter increase": "3.35%"},
      {"smiles": "CC1CN(Cc2ccccc2)C(=S)NC1=O", "note": "(stereo not given)", "reporter increase": "2.98%"},
      {"smiles": "COc1ccccc1NC(=O)N(C)C[C@@H]1Oc2ncc(Br)cc2C(=O)N([C@@H](C)CO)C[C@@H]1C", "reporter increase": "-5.49%"},
      {"smiles": "C[C@H](CO)N1C[C@H](C)[C@@H](CN(C)C(=O)Nc2ccc3c(c2)OCO3)OCCCC[C@H](C)Oc2ccc(NC(=O)Nc3ccc(F)cc3)cc2C1=O", "reporter increase": "4.31%"},
      {"smiles": "Cc1ccccc1Nc1nc(-c2cccnc2)cs1", "reporter increase": "71.3% (active)"},
      {"smiles": "O=C(CN1CCOCC1)N[C@@H]1CC[C@@H](CCn2cc(C3CCCCC3)nn2)O[C@@H]1CO", "reporter increase": "-5.48%"},
      {"smiles": "C[C@@H]1CN([C@@H](C)CO)C(=O)Cc2cc(NC(=O)Nc3ccc4c(c3)OCO4)ccc2O[C@H]1CN(C)S(=O)(=O)c1ccc(F)cc1", "reporter increase": "-0.705%"},
      {"smiles": "C[C@H](CO)N1C[C@H](C)[C@@H](CN(C)Cc2ccccn2)Oc2ncc(C3=CCCC3)cc2C1=O", "reporter increase": "-4.21%"},
      {"smiles": "CC(C)N(C(=O)[C@H]1C[C@H](CC(=O)NCCC2=CCCCC2)C(=O)N2CCc3c([nH]c4cc(CCC(=O)N(C)C)ccc34)[C@]12C)C(C)C", "reporter increase": "5.79%"},
      {"smiles": "COCC(=O)NC[C@@H]1[C@@H](c2ccc(C3=CCCC3)cc2)[C@@H](CO)N1C(C)=O", "reporter increase": "2.64%"},
      {"smiles": "CN1C(=O)c2cc(NC(=O)c3ccccc3)ccc2OC[C@@H]2O[C@H](CC(=O)NCC3CC3)CC[C@@H]21", "reporter increase": "6.3%"},
      {"smiles": "NS(=O)(=O)c1ccc2nc(NC(=O)C3=COCCO3)sc2c1", "reporter increase": "-2.59%"},
      {"smiles": "C[C@H]1CN([C@@H](C)CO)C(=O)CCCn2nncc2CO[C@H]1CN(C)Cc1ccc2c(c1)OCO2", "reporter increase": "0.657%"},
      {"smiles": "COCC(=O)Nc1ccc2c(c1)C(=O)N(C)[C@@H]1CC[C@H](CC(=O)NCC3CC3)O[C@@H]1CO2", "reporter increase": "-2.01%"},
      {"smiles": "CO[C@@H](CN(C)S(=O)(=O)c1cccc(Cl)c1)[C@H](C)CN([C@H](C)CO)S(=O)(=O)c1cccc(Cl)c1", "reporter increase": "6.95%"},
      {"smiles": "C[C@@H]1CN([C@H](C)CO)C(=O)c2cc(NC(=O)Cn3cnnn3)ccc2O[C@@H]1CN(C)CC1CC1", "reporter increase": "-4.62%"},
      {"smiles": "O=C(C[C@@H]1C[C@@H]2c3cc(NC(=O)C4CCC4)ccc3O[C@@H]2[C@@H](CO)O1)NCCN1CCCCC1", "reporter increase": "1.69%"},
      {"smiles": "C[C@@H]1CCCCO[C@H](CN(C)C(=O)Cc2ccccc2)[C@@H](C)CN([C@@H](C)CO)C(=O)c2cc(NC(=O)c3ccccc3)ccc2O1", "reporter increase": "-0.116%"},
      {"smiles": "CO[C@@H]1CN(C)C(=O)c2cc(NS(=O)(=O)Cc3ccccc3)ccc2OC[C@H](C)NC[C@H]1C", "reporter increase": "-0.575%"},
      {"smiles": "Cc1ccc(NC(=O)c2ccc(Cl)nc2)cc1S(=O)(=O)N1CCOCC1", "reporter increase": "0.751%"},
      {"smiles": "C[C@@H]1CN([C@H](C)CO)C(=O)c2cc(NC(=O)CCCN(C)C)ccc2O[C@@H](C)CCCCO[C@H]1CN(C)CC1CCCCC1", "reporter increase": "-2.94%"},
      {"smiles": "Cc1cc(/C=C2/SC(=O)N(CC(=O)OC(C)C)C2=O)c(C)n1C", "reporter increase": "83.5% (active)"},
      {"smiles": "COCn1c(COc2ccccc2)nc2ccccc21", "reporter increase": "80.5% (active)"},
      {"smiles": "C[C@@H]1CN([C@@H](C)CO)C(=O)CCCn2cc(nn2)CO[C@@H]1CN(C)Cc1ccccc1C(=O)O", "reporter increase": "-3.04%"},
      {"smiles": "COc1ccc(/C=N/Nc2nc3ccccc3c(=O)[nH]2)cc1", "reporter increase": "45.1% (active)"},
      {"smiles": "C[C@H](CO)N1C[C@H](C)[C@@H](CN(C)C(=O)Nc2ccccc2)Oc2ncc(C3=CCCC3)cc2C1=O", "reporter increase": "1.19%"},
      {"smiles": "O=C(Nc1ccccc1)N1CCN(Cc2ccccc2)CC1", "reporter increase": "40.2% (active)"},
      {"smiles": "COc1ccc(/C=N/Nc2ccccc2C(=O)O)cc1", "reporter increase": "-28.7%"},
      {"smiles": "Cc1ccc(NC(=O)c2ccc(Oc3ncccn3)cc2)cc1", "reporter increase": "34%"},
      {"smiles": "Cc1nc2ccccc2c(-c2ccccc2)c1C(=O)c1ccccc1", "reporter increase": "-1.09%"},
      {"smiles": "CO[C@@H]1CN(C)C(=O)c2cc(NC(=O)c3ccccc3F)ccc2OC[C@H](C)NC[C@@H]1C", "reporter increase": "-0.986%"},
      {"smiles": "CN(C)CC(=O)Nc1ccc2c(c1)[C@H]1C[C@@H](CC(=O)NCc3ccc(-c4ccccc4)cc3)O[C@H](CO)[C@H]1O2", "reporter increase": "4.03%"},
      {"smiles": "C#CCSc1nnc(-c2sc3ccccc3c2Cl)o1", "reporter increase": "51% (active)"},
      {"smiles": "CC(Cc1cccs1)NC(=O)c1cccc(Cl)c1", "note": "(stereo not given)", "reporter increase": "59.9% (active)"},
      {"smiles": "CS(=O)(=O)Nc1cccc(C2=NN(C(=O)c3cccc(F)c3)C(c3cccs3)C2)c1", "note": "(stereo not given)", "reporter increase": "5.14%"},
      {"smiles": "CCC1([N+](=O)[O-])COC(c2ccc(C(C)C)cc2)OC1", "note": "(stereo not given)", "reporter increase": "98.9% (active)"},
      {"smiles": "COc1ccccc1-c1cn(CC[C@H]2CC[C@H](NC(=O)C3CCOCC3)[C@@H](CO)O2)nn1", "reporter increase": "0.605%"},
      {"smiles": "COc1ccc(/C(C)=N/NC(=O)c2ccc3nc[nH]c3c2)cc1", "reporter increase": "-4.25%"},
      {"smiles": "COc1ccc(S(=O)(=O)N(C)C[C@@H]2OCCCC[C@H](C)Oc3ccc(NC(=O)Nc4ccccc4)cc3C(=O)N([C@H](C)CO)C[C@H]2C)cc1", "reporter increase": "6.53%"},
      {"smiles": "Nc1cc(N)nc(SCc2ccc(Cl)cc2)n1", "reporter increase": "33.3%"},
      {"smiles": "CC1CCN(C(=O)COC(=O)c2cc(=O)[nH]c3ccccc23)CC1", "reporter increase": "60.1% (active)"},
      {"smiles": "COc1cccc(C(=O)NNC(=O)/C=C/c2ccccc2)c1", "reporter increase": "-6.98%"},
      {"smiles": "O=C(CN1CCOCC1)Nc1ccc(NC(=O)CN2CCOCC2)c(Cl)c1", "reporter increase": "3.57%"},
      {"smiles": "O=C(Oc1ccc([N+](=O)[O-])cc1)c1ccc2ccccc2n1", "reporter increase": "0.987%"},
      {"smiles": "COCC(=O)N[C@@H]1C=C[C@@H](CC(=O)N2CCCCC2)O[C@@H]1CO", "reporter increase": "0.0415%"},
      {"smiles": "CC=Cc1ccc2n(c1=O)C[C@@H]1[C@@H](CO)[C@H](C(=O)NCCCN3CCOCC3)[C@H]2N1Cc1cocn1", "note": "(mixture of isomers)", "reporter increase": "-2.98%"},
      {"smiles": "CNC[C@@H]1Oc2cc(-c3ccccc3OC)ccc2S(=O)(=O)N([C@H](C)CO)C[C@H]1C", "reporter increase": "-6.68%"},
      {"smiles": "O=C(c1cc(COc2c(F)cccc2F)on1)N1CCSCC1", "reporter increase": "53.1% (active)"},
      {"smiles": "O=C(OCC(=O)c1c[nH]c2ccccc12)c1cccc(O)c1", "reporter increase": "96.8% (active)"},
      {"smiles": "COc1cccc(C(=O)Nc2cccnc2)c1OC", "reporter increase": "0.381%"},
      {"smiles": "COCCCN1C(=O)c2ccc(C(=O)Nc3ccc(OC)cc3OC)cc2C1=O", "reporter increase": "-3.26%"},
      {"smiles": "Cc1nn(CC(=O)NCC2CCCO2)c(=O)c2cc3ccccc3n12", "note": "(stereo not given)", "reporter increase": "-0.752%"},
      {"smiles": "O=C(Nc1ccccc1)Nc1ccc2c(c1)[C@@H]1C[C@@H](CC(=O)N3CCCCC3)O[C@H](CO)[C@@H]1O2", "reporter increase": "-0.639%"},
      {"smiles": "CCCN1C[C@@H](C)[C@H](OC)CN(C)C(=O)c2ccc(NC(=O)C3CCOCC3)cc2OC[C@@H]1C", "reporter increase": "-4.1%"},
      {"smiles": "CCCNC(=O)Nc1ccc2c(c1)OC[C@@H](C)N(CC1CCCC1)C[C@@H](C)[C@H](OC)CN(C)C2=O", "reporter increase": "6.43%"},
      {"smiles": "COc1ccc(CN(C)C[C@@H]2OCCCC[C@H](C)Oc3ccc(NS(=O)(=O)c4ccc(F)cc4)cc3C(=O)N([C@@H](C)CO)C[C@@H]2C)cc1", "reporter increase": "-7.82%"},
      {"smiles": "O=C(Nc1ccc(Oc2ccccc2)cc1)c1ccco1", "reporter increase": "45.8% (active)"},
      {"smiles": "Cc1nn(-c2ccccc2)c2c1C(c1cccc([N+](=O)[O-])c1)N(c1ccccc1)C(=O)N2", "note": "(stereo not given)", "reporter increase": "10.1%"},
      {"smiles": "O=C1N=C(N2CCc3ccccc3C2)S/C1=C\\c1ccc(O)cc1", "reporter increase": "-1.11%"},
      {"smiles": "Cc1noc(C)c1NC(=O)Nc1ccc2c(c1)C(=O)N([C@@H](C)CO)C[C@@H](C)[C@H](CN(C)C(=O)Nc1ccc(C(F)(F)F)cc1)OCCCC[C@@H](C)O2", "reporter increase": "11%"},
      {"smiles": "O=c1c2ccccc2nnn1CSc1nnnn1-c1ccccc1", "reporter increase": "57.4% (active)"},
      {"smiles": "CCCNC(=O)N1C[C@@H](C)[C@@H](OC)CN(C)C(=O)c2ccc(NC(=O)CCC)cc2OC[C@H]1C", "reporter increase": "-1.55%"},
      {"smiles": "COc1ccc(/C=N/OCc2ccccc2C#N)c(OC)c1", "reporter increase": "82.2% (active)"},
      {"smiles": "Cc1ccc(S(=O)(=O)Nc2ccc3c(c2)C(=O)N([C@H](C)CO)C[C@@H](C)[C@H](CN(C)C(=O)Nc2ccc(C(F)(F)F)cc2)OCCCC[C@H](C)O3)cc1", "reporter increase": "-0.527%"},
      {"smiles": "Cc1ccc(C(=O)Nc2ccc3c(c2)OCO3)cc1S(=O)(=O)N1CCCCC1", "reporter increase": "57% (active)"},
      {"smiles": "Cc1ccc(S(=O)(=O)N2CCN(C(=O)COC(=O)c3c(C)noc3C)CC2)c(C)c1", "reporter increase": "0.794%"},
      {"smiles": "O=C(CCc1ccccc1)NNC(=O)COc1ccc(Cl)cc1", "reporter increase": "-7.85%"},
      {"smiles": "O=C(C[C@H]1C=C[C@H](NC(=O)c2cnccn2)[C@@H](CO)O1)NCc1ccccc1F", "reporter increase": "-2.01%"},
      {"smiles": "C[C@H](O)C#Cc1cnc2c(c1)C(=O)N([C@@H](C)CO)C[C@@H](C)[C@@H](CN(C)C(=O)Cc1ccccn1)O2", "reporter increase": "-2.01%"},
      {"smiles": "CN1CCN(S(=O)(=O)c2ccc(NC(=O)c3ccco3)cc2)CC1", "reporter increase": "7.27%"},
      {"smiles": "CCOC(=O)c1cc(-c2sc(NC(=O)c3ccccc3)nc2C)n(Cc2ccccc2)n1", "reporter increase": "56% (active)"},
      {"smiles": "O=C(CN1CCCCCC1)Nc1ccc(Br)cc1[N+](=O)[O-]", "reporter increase": "-0.566%"},
      {"smiles": "N=c1c2c3c(sc2nc2n1CCCCC2)CCCC3", "reporter increase": "24.2%"}
    ]}
  ]
}
